Reference: article PMC7862700, “An all-to-all approach to the identification of sequence-specific readers for epigenetic DNA modifications on cytosine”

Tests used:
Assay in all cases: DAPPL (digital affinity profiling via proximity ligation, sequencing); 10 mM Tris-HCl pH 7.5, 50 mM NaCl, 1 mM DTT, 4% glycerol, room temperature, 30 min; GST-TFs on glutathione beads, 16-mer random dsDNA library, 0.1% formaldehyde crosslink after washing; high values mean tight binding
[1] = biological target: T1, FEV (Homo sapiens, UniProt Q99581 1-238); conditions: protein: recombinant; tags: N-terminal GST; dsDNA, one strand shown
T1 sequence: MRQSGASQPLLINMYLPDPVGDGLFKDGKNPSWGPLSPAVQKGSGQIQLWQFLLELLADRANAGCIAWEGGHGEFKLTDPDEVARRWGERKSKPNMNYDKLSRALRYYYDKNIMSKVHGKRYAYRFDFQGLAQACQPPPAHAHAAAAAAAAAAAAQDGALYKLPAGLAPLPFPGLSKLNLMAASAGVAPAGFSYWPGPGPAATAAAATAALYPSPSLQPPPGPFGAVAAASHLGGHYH
Method in brief: (§1)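 Yeast served to express human transcription factors as GST fusions, which were then captured on glutathione beads and labelled with DNA barcodes. Pooled with a tag-only sample, they were incubated with 200 nmole of a 16-mer random double-stranded DNA library for 30 min at room temperature in Tris/NaCl/DTT/glycerol buffer, washed, crosslinked with 0.1% formaldehyde, ligated by proximity, amplified by PCR and sequenced. Dividing each hexamer's read frequency for a factor by its frequency for the tag-only sample gives the binding signal.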

[2] = biological target: ETV5 (Homo sapiens, UniProt P41161 1-510); conditions: protein: recombinant; tags: N-terminal GST; dsDNA, one strand shown
Method in brief: as §1

[3] = biological target: HSF1 (Homo sapiens, UniProt Q00613 1-529); conditions: protein: recombinant; tags: N-terminal GST; chain copies: 3; dsDNA, one strand shown
Method in brief: as §1

[4] = biological target: T2, SPIC (Homo sapiens, UniProt Q8N5J4 1-248); conditions: protein: recombinant; tags: N-terminal GST; dsDNA, one strand shown
T2 sequence: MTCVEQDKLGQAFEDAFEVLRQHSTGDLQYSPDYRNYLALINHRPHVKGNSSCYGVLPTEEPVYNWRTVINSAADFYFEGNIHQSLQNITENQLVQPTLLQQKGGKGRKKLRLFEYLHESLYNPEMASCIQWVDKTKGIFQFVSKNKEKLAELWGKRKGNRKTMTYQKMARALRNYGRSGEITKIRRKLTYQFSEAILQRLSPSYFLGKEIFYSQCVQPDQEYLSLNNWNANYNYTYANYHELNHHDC
Method in brief: as §1

[5] = biological target: ELF4 (Homo sapiens, UniProt Q99607 1-663); conditions: protein: recombinant; tags: N-terminal GST; dsDNA, one strand shown
Method in brief: as §1

[6] = biological target: T3, ELK4 (Homo sapiens, UniProt P28324-2 1-405); conditions: protein: recombinant; tags: N-terminal GST; dsDNA, one strand shown
T3 sequence: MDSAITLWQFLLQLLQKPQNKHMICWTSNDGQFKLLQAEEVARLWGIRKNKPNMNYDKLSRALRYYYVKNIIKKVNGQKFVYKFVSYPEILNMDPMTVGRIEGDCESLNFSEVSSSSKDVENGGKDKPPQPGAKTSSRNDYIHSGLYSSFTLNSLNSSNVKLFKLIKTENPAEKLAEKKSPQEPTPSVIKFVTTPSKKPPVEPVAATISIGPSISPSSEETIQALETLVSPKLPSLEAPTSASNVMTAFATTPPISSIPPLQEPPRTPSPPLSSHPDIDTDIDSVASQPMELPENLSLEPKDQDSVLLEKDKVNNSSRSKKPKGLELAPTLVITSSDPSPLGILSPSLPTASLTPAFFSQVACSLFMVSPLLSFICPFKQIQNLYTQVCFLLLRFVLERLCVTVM
Method in brief: as §1

[7] = biological target: T4, ETV2 (Homo sapiens, UniProt O00321 1-342); conditions: protein: recombinant; tags: N-terminal GST; dsDNA, one strand shown
T4 sequence: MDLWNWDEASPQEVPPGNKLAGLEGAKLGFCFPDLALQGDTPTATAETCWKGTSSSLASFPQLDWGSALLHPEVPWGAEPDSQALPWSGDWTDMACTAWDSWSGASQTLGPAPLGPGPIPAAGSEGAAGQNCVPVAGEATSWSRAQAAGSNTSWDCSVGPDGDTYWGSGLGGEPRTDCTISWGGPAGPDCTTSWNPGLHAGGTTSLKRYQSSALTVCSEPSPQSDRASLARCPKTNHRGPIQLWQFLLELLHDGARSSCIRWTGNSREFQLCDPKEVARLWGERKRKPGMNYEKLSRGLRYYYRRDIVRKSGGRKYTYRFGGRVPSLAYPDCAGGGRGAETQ
Method in brief: as §1

[8] = biological target: CRX (Homo sapiens, UniProt O43186 1-299); conditions: protein: recombinant; tags: N-terminal GST; dsDNA, one strand shown
Method in brief: as §1

[9] = biological target: ETV1 (Homo sapiens, UniProt P50549 1-477); conditions: protein: recombinant; tags: N-terminal GST; dsDNA, one strand shown
Method in brief: as §1

[10] = biological target: T5, ERF (Homo sapiens, UniProt P50548 1-548); conditions: protein: recombinant; tags: N-terminal GST; dsDNA, one strand shown
T5 sequence: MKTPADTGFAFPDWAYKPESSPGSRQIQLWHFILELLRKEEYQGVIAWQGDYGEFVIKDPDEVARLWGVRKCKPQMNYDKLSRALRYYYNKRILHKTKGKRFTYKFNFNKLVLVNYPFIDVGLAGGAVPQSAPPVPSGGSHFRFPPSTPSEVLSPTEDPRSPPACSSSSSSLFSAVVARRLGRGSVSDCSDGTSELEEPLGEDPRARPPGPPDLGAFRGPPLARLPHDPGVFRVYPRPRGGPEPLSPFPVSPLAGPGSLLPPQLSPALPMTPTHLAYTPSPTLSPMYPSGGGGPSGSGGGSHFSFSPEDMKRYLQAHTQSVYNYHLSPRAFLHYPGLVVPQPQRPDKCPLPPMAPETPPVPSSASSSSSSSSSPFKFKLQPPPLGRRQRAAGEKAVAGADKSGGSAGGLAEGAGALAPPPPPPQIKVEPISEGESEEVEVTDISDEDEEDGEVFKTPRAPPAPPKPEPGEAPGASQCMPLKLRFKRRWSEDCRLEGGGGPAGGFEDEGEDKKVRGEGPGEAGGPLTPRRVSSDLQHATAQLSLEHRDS
Method in brief: as §1

[11] = biological target: T6, ETV3L (Homo sapiens, UniProt Q6ZN32 1-361); conditions: protein: recombinant; tags: N-terminal GST; dsDNA, one strand shown
T6 sequence: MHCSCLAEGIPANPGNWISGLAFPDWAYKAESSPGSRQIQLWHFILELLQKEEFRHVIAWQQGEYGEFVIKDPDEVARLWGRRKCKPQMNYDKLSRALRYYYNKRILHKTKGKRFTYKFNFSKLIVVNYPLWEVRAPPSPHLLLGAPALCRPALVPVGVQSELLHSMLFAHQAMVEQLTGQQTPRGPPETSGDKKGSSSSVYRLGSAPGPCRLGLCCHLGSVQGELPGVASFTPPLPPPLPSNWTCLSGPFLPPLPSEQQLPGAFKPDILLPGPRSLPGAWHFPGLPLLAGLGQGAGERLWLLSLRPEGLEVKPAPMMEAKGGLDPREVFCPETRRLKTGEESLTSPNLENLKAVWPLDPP
Method in brief: as §1

[12] = biological target: T7, ETS2 (Homo sapiens, UniProt P15036 1-469); conditions: protein: recombinant; tags: N-terminal GST; dsDNA, one strand shown
T7 sequence: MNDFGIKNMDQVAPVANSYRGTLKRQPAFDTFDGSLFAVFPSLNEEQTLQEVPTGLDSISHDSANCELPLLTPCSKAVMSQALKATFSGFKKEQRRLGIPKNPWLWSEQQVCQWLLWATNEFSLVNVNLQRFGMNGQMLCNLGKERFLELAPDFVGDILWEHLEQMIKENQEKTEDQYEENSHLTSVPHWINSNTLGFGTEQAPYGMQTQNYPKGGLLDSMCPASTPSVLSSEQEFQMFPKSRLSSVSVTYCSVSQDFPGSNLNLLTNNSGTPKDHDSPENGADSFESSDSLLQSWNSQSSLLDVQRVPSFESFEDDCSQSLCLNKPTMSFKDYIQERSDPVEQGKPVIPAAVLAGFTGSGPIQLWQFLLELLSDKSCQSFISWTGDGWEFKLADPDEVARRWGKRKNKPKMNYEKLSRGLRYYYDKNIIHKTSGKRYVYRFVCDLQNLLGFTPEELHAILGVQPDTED
Method in brief: as §1

[13] = biological target: T8, SPDEF (Homo sapiens, UniProt O95238 1-335); conditions: protein: recombinant; tags: N-terminal GST; dsDNA, one strand shown
T8 sequence: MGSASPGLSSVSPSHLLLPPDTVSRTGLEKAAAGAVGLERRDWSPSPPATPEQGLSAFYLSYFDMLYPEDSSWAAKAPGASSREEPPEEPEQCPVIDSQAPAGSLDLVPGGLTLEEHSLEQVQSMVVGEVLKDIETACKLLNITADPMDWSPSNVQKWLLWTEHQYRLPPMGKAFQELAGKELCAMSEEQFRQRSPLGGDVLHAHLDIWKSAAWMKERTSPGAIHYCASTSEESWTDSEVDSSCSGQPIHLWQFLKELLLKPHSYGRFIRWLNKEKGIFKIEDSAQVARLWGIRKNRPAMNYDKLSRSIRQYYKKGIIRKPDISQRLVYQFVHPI
Method in brief: as §1

[14] = biological target: T9, ETV7 (Homo sapiens, UniProt Q9Y603 1-341); conditions: protein: recombinant; tags: N-terminal GST; dsDNA, one strand shown
T9 sequence: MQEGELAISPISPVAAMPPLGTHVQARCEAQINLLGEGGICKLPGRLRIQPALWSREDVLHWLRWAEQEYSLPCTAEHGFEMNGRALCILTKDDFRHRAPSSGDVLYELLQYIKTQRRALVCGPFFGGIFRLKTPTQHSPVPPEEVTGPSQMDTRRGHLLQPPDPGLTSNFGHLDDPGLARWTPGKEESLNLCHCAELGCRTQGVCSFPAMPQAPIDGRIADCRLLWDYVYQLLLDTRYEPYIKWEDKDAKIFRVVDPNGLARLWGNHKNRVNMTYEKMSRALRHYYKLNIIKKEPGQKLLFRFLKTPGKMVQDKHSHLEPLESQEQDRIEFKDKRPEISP
Method in brief: as §1

[15] = biological target: T10, ELF5 (Homo sapiens, UniProt Q9UKW6-2 1-255); conditions: protein: recombinant; tags: N-terminal GST; dsDNA, one strand shown
T10 sequence: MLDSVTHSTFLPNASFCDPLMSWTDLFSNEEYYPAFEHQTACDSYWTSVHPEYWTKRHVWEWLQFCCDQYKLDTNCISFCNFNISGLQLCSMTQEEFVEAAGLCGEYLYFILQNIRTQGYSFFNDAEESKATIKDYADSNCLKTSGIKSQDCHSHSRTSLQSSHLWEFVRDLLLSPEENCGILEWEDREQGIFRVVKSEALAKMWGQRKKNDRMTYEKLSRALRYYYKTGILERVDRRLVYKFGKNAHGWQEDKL
Method in brief: as §1

[16] = biological target: T11, ETV3 (Homo sapiens, UniProt P41162-2 1-143); conditions: protein: recombinant; tags: N-terminal GST; dsDNA, one strand shown
T11 sequence: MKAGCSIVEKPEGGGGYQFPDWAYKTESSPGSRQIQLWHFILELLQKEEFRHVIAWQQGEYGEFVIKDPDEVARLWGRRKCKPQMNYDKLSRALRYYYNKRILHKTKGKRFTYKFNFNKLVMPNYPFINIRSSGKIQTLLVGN
Method in brief: as §1

[17] = biological target: ETV6 (Homo sapiens, UniProt P41212 1-452); conditions: protein: recombinant; tags: N-terminal GST; dsDNA, one strand shown
Method in brief: as §1

Sequence of ETV5 (P41161 whole entry): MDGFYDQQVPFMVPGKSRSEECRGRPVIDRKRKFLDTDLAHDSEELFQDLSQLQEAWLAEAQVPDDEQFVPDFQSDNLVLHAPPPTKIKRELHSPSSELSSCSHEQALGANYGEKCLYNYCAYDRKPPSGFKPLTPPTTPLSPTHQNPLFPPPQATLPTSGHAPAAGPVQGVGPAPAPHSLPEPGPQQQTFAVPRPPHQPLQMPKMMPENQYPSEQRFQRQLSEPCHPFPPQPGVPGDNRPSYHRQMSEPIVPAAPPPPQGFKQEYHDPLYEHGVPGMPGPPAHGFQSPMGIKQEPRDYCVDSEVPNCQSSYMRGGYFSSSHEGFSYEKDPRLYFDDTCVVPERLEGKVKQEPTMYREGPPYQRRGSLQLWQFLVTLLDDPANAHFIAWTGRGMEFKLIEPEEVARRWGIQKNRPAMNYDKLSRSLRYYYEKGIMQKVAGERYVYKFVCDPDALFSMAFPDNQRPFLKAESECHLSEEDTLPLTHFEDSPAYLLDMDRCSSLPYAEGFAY
Sequence of CRX (O43186 whole entry): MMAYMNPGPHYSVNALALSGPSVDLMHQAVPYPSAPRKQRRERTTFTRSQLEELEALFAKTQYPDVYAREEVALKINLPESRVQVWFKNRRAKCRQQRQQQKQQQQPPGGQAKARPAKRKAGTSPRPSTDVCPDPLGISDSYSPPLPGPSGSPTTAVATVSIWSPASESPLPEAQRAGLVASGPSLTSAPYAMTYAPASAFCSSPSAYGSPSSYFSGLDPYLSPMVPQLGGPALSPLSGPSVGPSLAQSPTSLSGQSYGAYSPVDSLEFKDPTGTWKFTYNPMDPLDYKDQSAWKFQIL
Sequence of ETV1 (P50549 whole entry): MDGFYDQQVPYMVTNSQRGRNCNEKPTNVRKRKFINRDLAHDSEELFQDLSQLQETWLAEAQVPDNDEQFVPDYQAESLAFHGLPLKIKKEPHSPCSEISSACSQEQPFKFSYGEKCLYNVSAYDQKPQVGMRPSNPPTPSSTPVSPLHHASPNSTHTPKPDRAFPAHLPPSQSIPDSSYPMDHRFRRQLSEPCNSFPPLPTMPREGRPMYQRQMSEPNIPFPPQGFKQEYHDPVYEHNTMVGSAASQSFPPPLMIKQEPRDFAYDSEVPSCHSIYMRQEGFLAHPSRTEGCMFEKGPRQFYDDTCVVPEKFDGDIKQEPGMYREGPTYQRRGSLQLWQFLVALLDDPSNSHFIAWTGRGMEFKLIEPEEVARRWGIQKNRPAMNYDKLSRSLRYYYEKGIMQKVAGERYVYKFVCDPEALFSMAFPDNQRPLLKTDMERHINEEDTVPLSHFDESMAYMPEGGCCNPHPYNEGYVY
Sequence of ETV6 (P41212 whole entry): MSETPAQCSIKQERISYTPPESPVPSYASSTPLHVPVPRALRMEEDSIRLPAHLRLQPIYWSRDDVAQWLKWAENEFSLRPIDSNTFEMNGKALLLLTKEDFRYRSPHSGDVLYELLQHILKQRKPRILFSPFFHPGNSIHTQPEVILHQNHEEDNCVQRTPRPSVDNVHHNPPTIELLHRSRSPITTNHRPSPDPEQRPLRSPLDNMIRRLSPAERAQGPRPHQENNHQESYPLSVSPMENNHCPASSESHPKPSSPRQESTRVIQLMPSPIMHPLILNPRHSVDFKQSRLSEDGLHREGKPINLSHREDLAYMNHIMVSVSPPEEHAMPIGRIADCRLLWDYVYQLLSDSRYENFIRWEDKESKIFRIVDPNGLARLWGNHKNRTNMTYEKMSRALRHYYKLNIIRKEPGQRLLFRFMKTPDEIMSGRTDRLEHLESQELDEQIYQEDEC
Sequence of HSF1 (Q00613 whole entry): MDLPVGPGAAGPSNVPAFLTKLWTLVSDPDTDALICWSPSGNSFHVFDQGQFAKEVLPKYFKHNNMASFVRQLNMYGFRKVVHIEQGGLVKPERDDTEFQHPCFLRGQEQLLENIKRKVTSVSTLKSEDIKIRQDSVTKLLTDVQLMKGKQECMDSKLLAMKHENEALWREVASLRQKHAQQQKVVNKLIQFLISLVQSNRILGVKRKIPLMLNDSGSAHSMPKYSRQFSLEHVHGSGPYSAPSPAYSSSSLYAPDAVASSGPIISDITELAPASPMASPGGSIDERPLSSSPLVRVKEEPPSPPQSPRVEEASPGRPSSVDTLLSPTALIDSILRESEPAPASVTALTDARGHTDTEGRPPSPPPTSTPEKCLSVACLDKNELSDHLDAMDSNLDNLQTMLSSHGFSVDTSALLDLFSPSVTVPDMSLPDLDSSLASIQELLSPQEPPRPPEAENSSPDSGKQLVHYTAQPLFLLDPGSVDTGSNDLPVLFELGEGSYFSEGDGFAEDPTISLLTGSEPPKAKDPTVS
Sequence of ELF4 (Q99607 whole entry): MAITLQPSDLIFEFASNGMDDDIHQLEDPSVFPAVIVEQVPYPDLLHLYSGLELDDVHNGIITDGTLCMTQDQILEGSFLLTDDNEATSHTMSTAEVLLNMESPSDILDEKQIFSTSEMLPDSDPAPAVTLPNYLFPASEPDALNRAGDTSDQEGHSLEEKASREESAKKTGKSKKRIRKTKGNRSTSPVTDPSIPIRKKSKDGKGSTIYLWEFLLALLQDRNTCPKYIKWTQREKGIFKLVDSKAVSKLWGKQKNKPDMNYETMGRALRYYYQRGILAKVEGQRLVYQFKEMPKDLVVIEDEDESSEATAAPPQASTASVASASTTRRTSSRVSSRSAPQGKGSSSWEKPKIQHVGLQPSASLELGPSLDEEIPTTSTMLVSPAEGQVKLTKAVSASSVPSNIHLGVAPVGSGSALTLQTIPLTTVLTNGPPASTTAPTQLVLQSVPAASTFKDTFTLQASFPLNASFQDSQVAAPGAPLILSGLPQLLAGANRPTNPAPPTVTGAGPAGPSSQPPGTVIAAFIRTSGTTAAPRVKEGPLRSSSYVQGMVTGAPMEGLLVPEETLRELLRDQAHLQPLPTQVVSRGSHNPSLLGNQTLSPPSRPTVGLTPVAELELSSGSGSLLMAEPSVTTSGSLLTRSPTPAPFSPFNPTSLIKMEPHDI

CTTGTT
binding signal [1]: 1.15 fold enrichment (6-mer frequency, TF over GST control)
binding signal [2]: 1.22 fold enrichment (6-mer frequency, TF over GST control)
binding signal [3]: 1.09 fold enrichment (6-mer frequency, TF over GST control)
binding signal [4]: 1.25 fold enrichment (6-mer frequency, TF over GST control)
binding signal [5]: 1.22 fold enrichment (6-mer frequency, TF over GST control)
binding signal [6]: 1.17 fold enrichment (6-mer frequency, TF over GST control)
binding signal [7]: 1.14 fold enrichment (6-mer frequency, TF over GST control)
binding signal [8]: 1.1 fold enrichment (6-mer frequency, TF over GST control)
binding signal [9]: 1.31 fold enrichment (6-mer frequency, TF over GST control)
binding signal [10]: 1.17 fold enrichment (6-mer frequency, TF over GST control)
binding signal [11]: 1.17 fold enrichment (6-mer frequency, TF over GST control)
binding signal [12]: 1.15 fold enrichment (6-mer frequency, TF over GST control)
binding signal [13]: 1.05 fold enrichment (6-mer frequency, TF over GST control)
binding signal [14]: 1.27 fold enrichment (6-mer frequency, TF over GST control)
binding signal [15]: 1.27 fold enrichment (6-mer frequency, TF over GST control)
binding signal [16]: 1.2 fold enrichment (6-mer frequency, TF over GST control)
binding signal [17]: 1.12 fold enrichment (6-mer frequency, TF over GST control)
